Reference: ChEMBL document CHEMBL3988442, “University of Dundee, Small-Polar-MMV Screening Library” (2021)
Hit rate of the full screen: of about 69,000 compounds, about 950 (1.4%) showed an effect of 50% or more. The entries come from a sample that favours strong results as a whole.

The molecules below were run on Mycobacterium tuberculosis (assay: Cornell M. t heat shock assay; note: in the data most compounds retested in dose-response had high values).
Type: functional, organism-based
Set-up: dose or concentration left out as unconfirmed

Row | Structure (SMILES) | Percent Effect
1 | O=C(NCC1CCOC1)Nc1ccc(OCC(F)(F)F)nc1 (configuration not stated) | 3.959%
2 | Cc1cc(CN2CCC(CNC(=O)Cc3ccc(F)cc3)C2)[nH]n1 (configuration not stated) | -9.663%
3 | O=C(O)C(F)(F)F.O=C(O)C(F)(F)F.O=C(O)C(F)(F)F.c1cnc(NC[C@H]2OC[C@@H]3CCN(Cc4nccs4)C[C@@H]32)nc1 | -22.37%
4 | CN(C)CCN1CCO[C@@H]2CN(C(=O)Cc3ccsc3)CC[C@@H]2C1 | 50.48%
5 | O=S(=O)(CCO)CCc1ccccc1Cl | 17.45%
6 | O=C(CCNC1(c2nccs2)CCCC1)N1CCOCC1 | -14.8%
7 | CCC(NC(=O)Nc1ccc(OC)c(C)c1)c1ccncc1 (configuration not stated) | 91.94%
8 | COCCN(C)Cc1cc(Cl)ccc1OCC(O)CN1CCCCCC1 (configuration not stated) | 4.611%
9 | CN1[C@H]2CC[C@@H]1CN(C(=O)c1ccc(-c3ccccc3)[nH]1)CC2 | 5.823%
10 | CC(=O)N1CCN(Cc2ccccn2)CC2(CC(=O)N(C)C2)C1.O=C(O)C(F)(F)F.O=C(O)C(F)(F)F (configuration not stated) | -32.82%
11 | Cn1cc(CN2C[C@@H]3COC[C@]3(C(=O)NCCc3ccccc3)C2)cn1.O=C(O)C(F)(F)F | -18.43%
12 | Cc1nc(CN2CCc3ncnc(-c4cccnc4)c3CC2)cs1.O=C(O)C(F)(F)F.O=C(O)C(F)(F)F | -25.69%
13 | Cc1cc(CCC2CN(CC3(O)CCCCC3)CCO2)ncn1 (configuration not stated) | -44.25%
14 | CC(Cn1ccnc1)NCc1cc(Br)c2c(c1)OCO2.Cl (configuration not stated) | -15.88%
15 | COc1cc(C(=O)NS(=O)(=O)c2cncc(Br)c2)cc(Cl)c1OC | -14.73%
16 | CCn1c(Cn2cncn2)nnc1C1CCN(C[C@H]2[C@@H]3CNC[C@@H]32)CC1 | -28.34%
17 | CCOCC1c2c(ncn2C)CCN1C(=O)c1cnc(C)cn1.O=C(O)C(F)(F)F (configuration not stated) | 18.53%
18 | CCN(CC)C(=O)Cn1ccc2cc(NC(=O)C3CC3)ccc21 | 25.7%
19 | Cc1ccc2c(c1)OCCCC2NCc1nccn1CC(C)C (configuration not stated) | 101.9%
20 | COCC(C)NCc1nc(-c2ccc(C)cc2)c(-c2ccccn2)[nH]1 (configuration not stated) | 76.34%
21 | CCc1ccc(CN2CCN(c3ccc(Cl)nn3)CC2)nc1 | 15.06%

Row | Structure (SMILES) | Percent Effect
22 | COc1ccc(C2CCCCCN2S(=O)(=O)N(C)C)cc1 (configuration not stated) | 68.3%
23 | O=C(c1cccnc1O)N1CCN(CCc2cccs2)CC1 | 3.025%
24 | COCCN1CCC2(CC1)CC(NC(=O)COC)c1ccccc1O2.O=C(O)C(F)(F)F (configuration not stated) | -4.974%
25 | COc1c(CNC2CCCOc3ccc(F)cc32)c(C(C)C)nn1C.Cl (configuration not stated) | -10.1%
26 | Cc1cccc(CN2C[C@H](OCc3csc(C)n3)[C@H]3COC[C@H]32)n1.O=C(O)C(F)(F)F.O=C(O)C(F)(F)F | -14.33%
27 | c1cnnc(N2CCCC2CNCc2nc3ccccc3o2)c1 (configuration not stated) | 103.1%
28 | CS(=O)(=O)N1C[C@@H]2CC[C@H](C1)N(C(=O)CCc1n[nH]c3c1CCCC3)C2 | 3.499%
29 | COCCN1CCOCC12CCN(C(=O)c1ccoc1)CC2.O=C(O)C(F)(F)F | -24.79%
30 | Cc1cc2c(c(-c3c[nH]c(C)n3)c1)OC(CN)C2 (configuration not stated) | 1.503%
31 | O=C(O)c1cc(/C=C/c2cccc3ccccc23)ncn1 | -14.83%
32 | Cc1cc(NCCCNc2cccnc2)n2nc(C)c(C)c2n1 | 90.05%
33 | O=C(CN1CCCC(c2ccn[nH]2)C1)N1CCCc2ccccc21 (configuration not stated) | -24.99%
34 | O=C(Cc1ccsc1)N1C[C@@H]2CN(Cc3ccoc3)CCO[C@@H]2C1.O=C(O)C(F)(F)F | -1.836%
35 | CCOCC1CN(c2ccc(C)nn2)Cc2cnn(CC)c21.O=C(O)C(F)(F)F.O=C(O)C(F)(F)F (configuration not stated) | 34.67%
36 | CCn1ncc2c1CN(C(=O)c1cscn1)CC2COC.O=C(O)C(F)(F)F (configuration not stated) | 5.615%
37 | Cl.Cl.c1ccc2c(c1)C(NC1CCCC1)CC21CCNCC1 (configuration not stated) | -6.748%
38 | CCOc1ccccc1C(N)CC(C)C (configuration not stated) | 6.467%
39 | Cc1cnc2cc(C3CCN(C(=O)c4ccncc4)CC3)[nH]c2n1 | 11.57%
40 | CC(C)N(Cc1ccccn1)Cc1nc2c(cnn2C)c(=O)[nH]1 | 66.99%
41 | O=C(O)C(F)(F)F.O=C(c1cc[nH]n1)N1CCc2onc(COc3cccnc3)c2C1 | 4.696%
42 | CCN(Cc1ccncc1)c1cc(C2CCNCC2)nc(C)n1 | -13.1%

Row | Structure (SMILES) | Percent Effect
43 | CCN1CCN(C)C(=O)C12CCN(Cc1csc(C)n1)CC2.O=C(O)C(F)(F)F | 25.71%
44 | CNC[C@H]1CC[C@H](c2cc(CN(C)S(=O)(=O)N(C)C)n(C)n2)CC1.Cl | -16.56%
45 | Cc1cc(C(=O)N2CCc3nc(C4CCCCN4)ncc3C2)cs1.Cl (configuration not stated) | -19.38%
46 | Cc1ccc(S(=O)(=O)N2CCN(CCCn3ccnc3)CC2)cc1 | 15.57%
47 | CN(CCCOc1ccccc1)Cc1nccn1C | -13.65%
48 | CCCOC1CCCN(c2ccnc(C(=O)NCc3ccco3)c2)C1 (configuration not stated) | 56.57%
49 | CCc1c(C)sc2ncnc(N3CC[C@@H](N4CCC(O)CC4)[C@H](O)C3)c12 | 10.29%
50 | CCN(C)C(=O)c1cnc(-c2noc3cc(N4CCCCC4)ccc23)s1 | 85.74%
51 | CC(C)Cc1cc(C(=O)NCC2CCCN(Cc3ccco3)C2)on1 (configuration not stated) | 16.01%
52 | Cc1cc(C(=O)N2CCN(c3nc4ccccc4s3)CC2)no1 | -15.49%
53 | COCC(C)NC(=O)c1cn(C(C)(C)C)c2ncccc12 (configuration not stated) | -8.611%
54 | O=S(=O)(CCN1CCOC(Cn2cccn2)C1)C(F)(F)F (configuration not stated) | 103.2%
55 | Cn1cc(CNC2CCc3c(ccc(=O)n3Cc3cccnc3)C2)cn1.O=C(O)C(F)(F)F.O=C(O)C(F)(F)F (configuration not stated) | 12.8%
56 | CNc1cc(C)nc(C2CCN(CCO)CC2)n1 | -3.64%
57 | c1cnn(CC2CN(c3ncnc4ccsc34)CCO2)c1 (configuration not stated) | 105.5%
58 | CCOCc1cnc2n1CCN(C(=O)c1ccoc1C)C2C (configuration not stated) | 26.88%
59 | Clc1cc(CN2CCCC(Cn3cncn3)C2)c2ncccc2c1 (configuration not stated) | -4.966%
60 | COCCN1CCC2(CCCN(c3ncccn3)C2)C1.O=C(O)C(F)(F)F (configuration not stated) | -80.98%
61 | CN(C)CC(=O)N1CCC2(CC1)CN(Cc1cccnc1)C(=O)CO2 | -16.01%
62 | COC1COC2(CCN(CC3CC3)CC2)C1.O=C(O)C(F)(F)F (configuration not stated) | -5.009%
